Laboratory results: PubChem BioAssay (EPA / NIEHS)
Inconclusive results are not listed. Calls of active or inactive are those of the source. Rule for the calls: active = hit-call score of the fitted dose curve at least 0.9, where 1 is the maximum; inconclusive = response in the unintended direction; inactive = score below 0.9.

target: PGR (gene 5241) (UniProt P06401); test: TOX21_PR_BLA_Followup_Antagonist_ratio: Tox21 HEK293 Progesterone Receptor (PR) Antagonism Beta-lactamase Follow-Up Assay, Ratio (AID 2283934)
Sequence (P06401 whole entry, looked up): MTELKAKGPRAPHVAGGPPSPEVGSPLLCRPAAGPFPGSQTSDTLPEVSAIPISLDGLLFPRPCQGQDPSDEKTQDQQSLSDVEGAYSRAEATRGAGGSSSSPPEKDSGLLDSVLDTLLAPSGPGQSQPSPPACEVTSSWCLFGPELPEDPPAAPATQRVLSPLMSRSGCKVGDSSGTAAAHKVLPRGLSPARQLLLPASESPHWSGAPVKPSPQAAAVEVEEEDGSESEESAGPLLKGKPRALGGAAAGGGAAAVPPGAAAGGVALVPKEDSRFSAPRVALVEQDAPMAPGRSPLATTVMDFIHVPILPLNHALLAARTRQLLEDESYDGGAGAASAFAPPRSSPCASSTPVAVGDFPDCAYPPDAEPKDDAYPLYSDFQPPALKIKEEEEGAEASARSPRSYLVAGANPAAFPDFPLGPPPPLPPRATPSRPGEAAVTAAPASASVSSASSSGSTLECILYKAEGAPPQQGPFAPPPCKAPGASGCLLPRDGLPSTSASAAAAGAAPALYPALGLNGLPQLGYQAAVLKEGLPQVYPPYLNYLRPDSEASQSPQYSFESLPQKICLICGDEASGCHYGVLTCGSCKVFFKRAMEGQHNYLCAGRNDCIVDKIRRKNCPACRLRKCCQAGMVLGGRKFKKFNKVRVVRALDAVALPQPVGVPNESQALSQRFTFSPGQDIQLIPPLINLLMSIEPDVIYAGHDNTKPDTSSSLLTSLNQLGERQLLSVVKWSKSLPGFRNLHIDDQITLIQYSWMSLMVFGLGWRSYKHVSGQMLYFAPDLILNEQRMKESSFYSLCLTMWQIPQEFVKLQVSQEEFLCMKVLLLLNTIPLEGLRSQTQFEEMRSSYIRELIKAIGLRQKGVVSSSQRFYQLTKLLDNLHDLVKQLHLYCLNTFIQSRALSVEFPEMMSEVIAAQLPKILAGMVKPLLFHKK
Outline: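 HEK293T PR-UAS-bla, 2% CS-FBS; 6 hr plating, then cpd + R5020 (1 nM final), 16 hr 37C/5% CO2. B/G FRET substrate 2 h RT. Ratio ch2/ch1 vs DMSO; CellTiter-Glo viability multiplexed, autofluorescence checked.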

| Compound | AC50 | outcome |
| --- | --- | --- |
| COCCOC(=O)C1=C(C)NC(C)=C(C(=O)OC(C)C)C1c1cccc([N+](=O)[O-])c1 (configuration not stated) | 23 µM (active) |  |
| C[C@]12CCC(=O)C=C1C=C[C@@H]1[C@@H]2CC[C@@]2(C)[C@H]1CC[C@@]21CCC(=O)O1 |  | inactive |
| CC(=O)OCC(=O)[C@@]1(OC(C)=O)[C@@H](C)C[C@H]2[C@@H]3C[C@H](F)C4=CC(=O)C=C[C@]4(C)[C@@]3(F)[C@@H](O)C[C@@]21C |  | inactive |

test system: not listed separately; test: TOX21_PR_BLA_Followup_Agonist_viability: Viability Assessment in the Tox21 HEK293 Progesterone Receptor (PR) Agonism Beta-lactamase Follow-Up Assay (AID 2283935);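 note: cells exposed to compound for 16 hr at 37 °C; signal loss means lower viability so actives are cytotoxic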
Outline: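 HEK293T PR-UAS-bla, 3,000 cells/well, 2% CS-FBS; 6 hr pre-incubation; cpd in DMSO, 16 hr 37C; LiveBLAzer 2 hr RT, then CellTiter-Glo 30 min RT, luminescence. Decrease = lost viability.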

| Compound | outcome |
| --- | --- |
| COCCOC(=O)C1=C(C)NC(C)=C(C(=O)OC(C)C)C1c1cccc([N+](=O)[O-])c1 (configuration not stated) | inactive |
| C[C@]12CCC(=O)C=C1C=C[C@@H]1[C@@H]2CC[C@@]2(C)[C@H]1CC[C@@]21CCC(=O)O1 | inactive |
| CC(=O)OCC(=O)[C@@]1(OC(C)=O)[C@@H](C)C[C@H]2[C@@H]3C[C@H](F)C4=CC(=O)C=C[C@]4(C)[C@@]3(F)[C@@H](O)C[C@@]21C | inactive |

test system: not listed separately; test: TOX21_PR_BLA_Followup_Antagonist_viability: Viability Assessment in the Tox21 HEK293 Progesterone Receptor (PR) Antagonism Beta-lactamase Follow-Up Assay (AID 2283936);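 note: hits lower the luminescence signal meaning cytotoxicity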
Outline: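 PR-UAS-bla HEK293T cells (3,000/well, 2% charcoal-stripped FBS) given compound plus R5020 agonist, 16 h at 37C. CellTiter-Glo added after bla read, 30 min at room temperature; luminescence loss indicates cytotoxicity.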

| Compound | outcome |
| --- | --- |
| COCCOC(=O)C1=C(C)NC(C)=C(C(=O)OC(C)C)C1c1cccc([N+](=O)[O-])c1 (configuration not stated) | inactive |
| C[C@]12CCC(=O)C=C1C=C[C@@H]1[C@@H]2CC[C@@]2(C)[C@H]1CC[C@@]21CCC(=O)O1 | inactive |
| CC(=O)OCC(=O)[C@@]1(OC(C)=O)[C@@H](C)C[C@H]2[C@@H]3C[C@H](F)C4=CC(=O)C=C[C@]4(C)[C@@]3(F)[C@@H](O)C[C@@]21C | inactive |

target: PGR (gene 5241) (UniProt P06401); test: TOX21_PR_LUC_Followup_Antagonist: Tox21 HEK293 Progesterone Receptor (PR) Antagonism Luciferase Follow-Up Assay (AID 2283938);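 note: curve fitted upward as signal gain over DMSO baseline despite antagonist label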
Outline: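 A follow-up to the PR bla screen using HEK293-PR-A-luc cells, multiplexed with cell viability to flag cytotoxicity. Reporter luminescence after 16 h compound exposure was analysed relative to DMSO.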

| Compound | AC50 | outcome |
| --- | --- | --- |
| COCCOC(=O)C1=C(C)NC(C)=C(C(=O)OC(C)C)C1c1cccc([N+](=O)[O-])c1 (configuration not stated) | 26.4 µM (active) |  |
| C[C@]12CCC(=O)C=C1C=C[C@@H]1[C@@H]2CC[C@@]2(C)[C@H]1CC[C@@]21CCC(=O)O1 |  | inactive |
| CC(=O)OCC(=O)[C@@]1(OC(C)=O)[C@@H](C)C[C@H]2[C@@H]3C[C@H](F)C4=CC(=O)C=C[C@]4(C)[C@@]3(F)[C@@H](O)C[C@@]21C |  | inactive |
